{"source": "PubChem BioAssay AID2241", "about": "(Broad Institute, 2010)", "note": "Out of some 21,000 compounds screened, about 110 (0.52%) were called active.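 How the source made its calls: active means most replicate scores above 10, or exactly half above 10 with mean activity above 10; inconclusive means mean activity below 10 while half the replicates exceed 10; inactive means most replicate scores below 10.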 Many of the other results were omitted from the sample, so actives are more common in it than they were."}
{"assay": "caspase activation in A1-primed MEFs – cell-based, CaspaseGlo luminescence, A1 inhibitor project, primary screen (AID 2241);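 further: effector caspase 3 and 7 activity cleaving a DEVD luciferin substrate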", "details": "MEF A1-2A-BIM cells, caspase-Glo luminescence, 3 h; active compounds read high; percent of clofoctol signal, DMSO as zero; concentration not given here"}
{"smiles": "COc1ccc(OC(=O)c2csc(Cc3c(Cl)cccc3Cl)n2)cc1", "caspase activation": "1.94% (inactive)"}
{"smiles": "Cc1ccc(C(=O)NC(NCc2ccco2)(C(F)(F)F)C(F)(F)F)cc1", "caspase activation": "-0.256% (inactive)"}
{"smiles": "O=C(c1ccccc1)C(CC(=O)N1CCOCC1)c1ccccc1", "note": "(stereo not given)", "caspase activation": "0.00844% (inactive)"}
{"smiles": "Cc1noc(C)c1NC(=O)Nc1ccc2c(c1)C(=O)N([C@@H](C)CO)C[C@@H](C)[C@H](CN(C)Cc1ccc(C(F)(F)F)cc1)O2", "caspase activation": "-0.666% (inactive)"}
{"smiles": "COc1ccc(S(=O)(=O)N(C)C[C@@H]2Oc3ccc(NC(=O)Nc4c(C)noc4C)cc3C(=O)N([C@H](C)CO)C[C@@H]2C)cc1", "caspase activation": "-0.0515% (inactive)"}
{"smiles": "COC(=O)C1=C(C)Nc2c(c(=O)n(C)c(=O)n2C)C1c1cccc(OCc2ccccc2)c1", "note": "(stereo not given)", "caspase activation": "0.0517% (inactive)"}
{"smiles": "COc1cc(SC)ccc1C(=O)N(C)c1ccccc1", "caspase activation": "-0.443% (inactive)"}
{"smiles": "CC1(C)CC(=O)C(C=NCc2cccnc2)=C(O)C1", "caspase activation": "1.24% (inactive)"}
{"smiles": "CCN1C(=O)c2cccc3c(NC(=S)NC(=O)c4ccccc4)ccc1c23", "caspase activation": "11.5% (active)"}
{"smiles": "Cc1nn(C(C)C(=O)NC2CCCCCC2)c(=O)c2cc3occc3n12", "note": "(stereo not given)", "caspase activation": "0.379% (inactive)"}
{"smiles": "C/C=C1\\CC(C)(CC)C(C#N)(C#N)C(N)=C1C#N", "note": "(stereo not given)", "caspase activation": "-1.08% (inactive)"}
{"smiles": "Cc1ccccc1-n1c(-c2ccc(Br)cc2)n[nH]c1=S", "caspase activation": "-0.035% (inactive)"}
{"smiles": "O=C(NCc1ccc2c(c1)OCO2)c1ccc(Cl)cc1", "caspase activation": "-0.323% (inactive)"}
{"smiles": "Cc1ccc(SCC(=O)Nc2nncs2)cc1", "caspase activation": "-1.27% (inactive)"}
{"smiles": "O=C(Nc1ccccc1)Nc1ccc(C2SCCS2)cc1", "caspase activation": "-6.29% (inactive)"}
{"smiles": "CC(C)OC(=O)C1=c2s/c(=C\\c3cccnc3)c(=O)n2C(N)=C(C#N)C1c1cccnc1", "note": "(stereo not given)", "caspase activation": "-0.566% (inactive)"}
{"smiles": "COc1ccc(S(=O)(=O)N(C)C[C@H]2Oc3ccc(NC(=O)Nc4c(C)noc4C)cc3C(=O)N([C@H](C)CO)C[C@H]2C)cc1", "caspase activation": "-0.141% (inactive)"}
{"smiles": "C[C@H]1CN([C@@H](C)CO)C(=O)c2cc(NS(C)(=O)=O)ccc2O[C@@H]1CN(C)S(=O)(=O)c1ccc(Cl)cc1", "caspase activation": "-0.347% (inactive)"}
{"smiles": "C[C@H]1CN([C@@H](C)CO)C(=O)c2cc(NC(=O)Nc3ccccc3)ccc2O[C@H]1CN(C)C(=O)Nc1ccc(F)cc1", "caspase activation": "0.365% (inactive)"}
{"smiles": "Cc1ccc(C23CC4CC(CC(CN)(C4)C2)C3)cc1C", "caspase activation": "4.34% (inactive)"}
{"smiles": "CCOC(=O)c1cc(-c2ccnn2S(=O)(=O)c2ccc(C)cc2)on1", "caspase activation": "-0.165% (inactive)"}
{"smiles": "O=C(NCSc1nc2ccccc2s1)c1ccco1", "caspase activation": "0.614% (inactive)"}
{"smiles": "CC(C(=O)NC1CCCC1)n1c2ccccc2c2cnn(C)c(=O)c21", "note": "(stereo not given)", "caspase activation": "-0.382% (inactive)"}
{"smiles": "Cc1nc2ccccn2c1-c1ccnc(SCC(=O)c2ccc(Cl)cc2)n1", "caspase activation": "2.75% (inactive)"}
{"smiles": "Cc1ccc(-n2c(C)cc(C=C3C(=O)c4ccccc4C3=O)c2C)cc1", "caspase activation": "-6.47% (inactive)"}
{"smiles": "O=c1c2ccccc2nc(SCc2ccc(F)cc2)n1-c1ccccc1", "caspase activation": "-0.926% (inactive)"}
{"smiles": "C[C@@H]1CN([C@H](C)CO)C(=O)c2cc(NC(=O)Cc3ccccc3)ccc2O[C@H]1CN(C)S(=O)(=O)c1cn(C)cn1", "caspase activation": "0.269% (inactive)"}
{"smiles": "O=C(Nc1ccc(S(=O)(=O)Nc2nccs2)cc1)N1c2ccccc2Sc2ccccc21", "caspase activation": "0.0197% (inactive)"}
{"smiles": "COc1cccc(NC(=O)c2cc3c(s2)-c2c(C)cccc2OC3)c1", "caspase activation": "-5.23% (inactive)"}
{"smiles": "Cc1ccc(-c2nc(Nc3ccccc3F)sc2C)cc1", "caspase activation": "-0.917% (inactive)"}
{"smiles": "CN(c1ncnc2c1cnn2-c1ccc(Cl)cc1)C1CCCCC1", "caspase activation": "-2.01% (inactive)"}
{"smiles": "O=C(c1nc2ncccn2n1)N(Cc1ccccc1)Cc1ccccc1", "caspase activation": "-0.322% (inactive)"}
{"smiles": "CC1CCN(C(=O)Cn2cnc3c(cnn3-c3ccccc3)c2=O)CC1", "caspase activation": "-0.191% (inactive)"}
{"smiles": "COC(=O)c1c(C)c(=O)[nH]c2ccccc12", "caspase activation": "0.776% (inactive)"}
{"smiles": "C=C1C(=O)O[C@@H]2[C@H]3C(CO)=CC(=O)C3=C(C)C[C@H](OC(=O)Cc3ccc(O)cc3)[C@@H]12", "caspase activation": "-0.373% (inactive)"}
{"smiles": "Cc1ccc(S(=O)(=O)Nc2ccc3c(c2)C(=O)N([C@@H](C)CO)C[C@H](C)[C@@H](CN(C)Cc2ccc4c(c2)OCO4)O3)cc1", "caspase activation": "-0.498% (inactive)"}
{"smiles": "Cc1cccc(NC(=O)c2ccc(C)c(S(=O)(=O)N3CCCC3)c2)c1", "caspase activation": "-5.91% (inactive)"}
{"smiles": "CCc1ccccc1NC(=O)c1ccc2snnc2c1", "caspase activation": "0.441% (inactive)"}
{"smiles": "C[C@@H]1CN([C@H](C)CO)C(=O)c2cc(NS(=O)(=O)c3ccc(F)cc3)ccc2O[C@H]1CN(C)Cc1ccncc1", "caspase activation": "0.648% (inactive)"}
{"smiles": "CCN1C(=O)c2ccccc2Sc2ccc(NC(=O)N3CCc4ccccc43)cc21", "caspase activation": "-0.754% (inactive)"}
{"smiles": "C[C@@H]1CN([C@@H](C)CO)C(=O)c2cc(NC(=O)Nc3ccc(F)cc3)ccc2O[C@H]1CN(C)CC1CCCCC1", "caspase activation": "0.271% (inactive)"}
{"smiles": "O=c1c2c3c(sc2[nH]c(=S)n1Cc1ccccc1)CCCCC3", "caspase activation": "-0.256% (inactive)"}
{"smiles": "N#CCNC(=O)CN1C(=O)c2ccccc2C1=O", "caspase activation": "0.74% (inactive)"}
{"smiles": "C[C@@H]1CN([C@H](C)CO)C(=O)c2cc(NC(=O)Nc3ccccc3)ccc2O[C@H]1CN(C)S(=O)(=O)c1ccc(F)cc1", "caspase activation": "-0.342% (inactive)"}
{"smiles": "CCOC(=O)N1CCC(NC(=O)NCc2noc3ccccc23)CC1", "caspase activation": "0.501% (inactive)"}
{"smiles": "Fc1cc(F)cc(NC(=S)NCCN(C2CCCCC2)C2CCCC2)c1", "caspase activation": "-0.0874% (inactive)"}
{"smiles": "Cc1cc(C)c(N=c2scc(C)n2Cc2ccccc2)c(C)c1", "caspase activation": "0.564% (inactive)"}
{"smiles": "Cc1cc(C)n(CCc2nc3c4ccccc4n(Cc4ccc(Cl)cc4)c(=O)n3n2)n1", "caspase activation": "-0.449% (inactive)"}
{"smiles": "CC1CCC(C(C)C)C(=O)/C1=C\\c1ccc(NC(=O)CCC(=O)O)cc1", "note": "(stereo not given)", "caspase activation": "-1.52% (inactive)"}
{"smiles": "C[C@@H]1CN([C@@H](C)CO)C(=O)c2cc(NS(=O)(=O)c3ccccc3)ccc2O[C@H]1CN(C)CC1CCCCC1", "caspase activation": "-0.065% (inactive)"}
{"smiles": "C[C@H]1O[C@@H](O[C@H]2[C@@H](O)C[C@H](O[C@H]3[C@@H](O)C[C@H](O[C@H]4CC[C@]5(C)C6C[C@@H](O)[C@]7(C)[C@@H](C8=CC(=O)OC8)CC[C@]7(O)C6CC[C@@H]5C4)O[C@@H]3C)O[C@@H]2C)C[C@H](O)[C@@H]1O", "note": "(stereo not given in full)", "caspase activation": "0.786% (inactive)"}
{"smiles": "C[C@H]1CN([C@@H](C)CO)C(=O)c2cc(NC(=O)C3CC3)ccc2O[C@@H]1CN(C)Cc1ccc(Oc2ccccc2)cc1", "caspase activation": "0.539% (inactive)"}
{"smiles": "CC(C)[C@H](CO)Nc1nc(Nc2cc(N)cc(Cl)c2)c2ncn(C(C)C)c2n1", "caspase activation": "13.9% (active)"}
{"smiles": "Cc1ccc(NC2=CC(=O)NC2)cc1", "caspase activation": "1.28% (inactive)"}
{"smiles": "CC(C)CC1NC(=O)N(c2ccccc2)C1=O", "note": "(stereo not given)", "caspase activation": "0.301% (inactive)"}
{"smiles": "Cc1ccc2c(c1)N(CCCC(=O)N1CCCCC1)C(=O)CO2", "caspase activation": "-0.335% (inactive)"}
{"smiles": "CCOC(=O)c1cnc2cc(C(F)(F)F)ccc2c1N1CCCCCC1", "caspase activation": "0.00836% (inactive)"}
{"smiles": "COc1cc(C2OC(c3ccc(O)c(OC)c3)C(C)(O)C2C)ccc1O", "note": "(stereo not given)", "caspase activation": "0.0643% (inactive)"}
{"smiles": "S=C(Nc1cccc(Cl)c1)NC1CCSc2ccc(Cl)cc21", "note": "(stereo not given)", "caspase activation": "1.82% (inactive)"}
{"smiles": "O=C(CNC(=S)N(Cc1ccccc1)Cc1ccccc1F)N1CCCC1", "caspase activation": "0.68% (inactive)"}
{"smiles": "CC1(C)Cc2c(sc3ncn4nc(COc5ccc(Cl)cc5)nc4c23)C(C)(C)N1", "caspase activation": "0.338% (inactive)"}
{"smiles": "CCCCn1c2nc3ccccc3nc2c2c(N)ncnc21", "caspase activation": "-0.174% (inactive)"}
{"smiles": "C[C@H](CO)N1C[C@H](C)[C@@H](CN(C)Cc2ccccc2)Oc2ccc(NC(=O)Nc3ccc4c(c3)OCO4)cc2C1=O", "caspase activation": "0.17% (inactive)"}
{"smiles": "COc1ccc(CCn2c(C)nc(=O)c(-c3ccccc3)c2C)cc1OC", "caspase activation": "0.553% (inactive)"}
{"smiles": "Cc1noc(C)c1NC(=O)N(C)C[C@@H]1Oc2ccc(NS(C)(=O)=O)cc2C(=O)N([C@H](C)CO)C[C@@H]1C", "caspase activation": "-0.083% (inactive)"}
{"smiles": "CCCOc1ccc(Oc2nc(N(C)C)nc(N(C)C)n2)nn1", "caspase activation": "0.458% (inactive)"}
{"smiles": "C[C@H](CO)N1C[C@H](C)[C@H](CN(C)S(C)(=O)=O)Oc2ccc(NC(=O)CCCN(C)C)cc2C1=O", "caspase activation": "0.894% (inactive)"}
{"smiles": "COc1ccc(CN(C)C[C@@H]2Oc3ccc(NC(=O)NC(C)C)cc3C(=O)N([C@@H](C)CO)C[C@H]2C)cc1", "caspase activation": "-0.804% (inactive)"}
{"smiles": "O=c1oc2ccccc2cc1-c1ccc(Cl)cc1", "caspase activation": "-4.58% (inactive)"}
{"smiles": "NC(=O)c1nnc2cc(-c3ccccc3)nn2c1N", "caspase activation": "-5.53% (inactive)"}
{"smiles": "COc1ccc(OC)c2c(C)cc(=O)[nH]c12", "caspase activation": "0.675% (inactive)"}
{"smiles": "CC(=O)Nc1ccc(N=Cc2ccc(N3CCOCC3)cc2)cc1", "caspase activation": "-0.682% (inactive)"}
{"smiles": "C[C@@H]1CN([C@H](C)CO)C(=O)c2cc(N(C)C)ccc2O[C@@H]1CN(C)S(C)(=O)=O", "caspase activation": "1.19% (inactive)"}
{"smiles": "COc1ccc(-c2cc(C(F)(F)F)nc(SCC(=O)N3CCCCCC3)n2)cc1OC", "caspase activation": "-1.22% (inactive)"}
{"smiles": "Cc1ccc(S(=O)(=O)Nc2ccc3oc(C)c(C(=O)NN)c3c2)cc1", "caspase activation": "0.426% (inactive)"}
{"smiles": "CCn1c(=O)c2c(n3c(SCC(N)=O)nnc13)-c1ccccc1CC21CCCCC1", "caspase activation": "1.18% (inactive)"}
{"smiles": "CC(C)(C)c1ccc(Cn2c(=N)n(CC(=O)O)c3ccccc32)cc1", "caspase activation": "-0.508% (inactive)"}
{"smiles": "CCOc1ccc2c(c1)sc(=NC(=O)c1cc3ccccc3cc1OC)n2C", "caspase activation": "1.85% (inactive)"}
{"smiles": "COc1cc(OC)cc(C(=O)N2CCN=C2c2ccccc2)c1", "caspase activation": "0.196% (inactive)"}
{"smiles": "COc1ccc(NC(=O)Nc2ccc3c(c2)C(=O)N([C@@H](C)CO)C[C@H](C)[C@@H](CN(C)Cc2ccc4c(c2)OCO4)O3)cc1", "caspase activation": "0.747% (inactive)"}
